One may read the AC50 as the concentration at which the activity in the assay is half-maximal.

Our source for the outcome and AC50 values is PubChem BioAssay (EPA / NIEHS).

Each structure is given as a SMILES string. Active and inactive are the calls of the source. Rule for the calls: active = hit-call score of the fitted dose curve at least 0.9, where 1 is the maximum; inactive = score below 0.9.

One experiment in a line: CCTE_Harrill_HTTr_Viability_MCF7: CCTE's 6-hour Cell Viability Assessment for the High-Throughput Transcriptomics (HTTr) Platform, in MCF-7 cells cultured in DMEM + 10% fetal bovine serum, Harrill Lab (AID 2284010). In a few lines: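 MCF-7 cells in DMEM + 10% FBS, 384-well, exposed 6 h to an eight-point dilution series. Membrane integrity scored by high-content imaging of propidium iodide exclusion; bidirectional fit versus DMSO.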
For the compound `CCOC(=O)c1ccccc1C(=C1C=C(Br)C(=O)C(Br)=C1)c1cc(Br)c(O)c(Br)c1`, the outcome was inactive.
In the case of `Cc1oncc1C(=O)Nc1ccc(C(F)(F)F)cc1`, the result was inactive.
The same measure, in the same setting: under `NC(=O)N=NC(N)=O` stands “inactive”.
Regarding `COC(=O)C1=C(C)NC(C)=C(C(=O)OCC(C)C)C1c1ccccc1[N+](=O)[O-]` (stereo not given), the result was inactive.
Regarding `c1c[nH]cn1`, the result was inactive.
Regarding `Nc1ncn([C@@H]2O[C@H](CO)[C@@H](O)[C@H]2O)c(=O)n1`, the result was inactive.
As for `c1ccc(-c2ccccn2)nc1`, the outcome was inactive.
Turning to `CC(=O)OC(C)C`, the result was inactive.
With `O=C(O)CCCC[C@@H]1SC[C@@H]2NC(=O)N[C@@H]21`, the result was inactive.
As for `CC1(C)O[C@@H]2C[C@H]3[C@@H]4C[C@H](F)C5=CC(=O)C=C[C@]5(C)[C@@]4(F)[C@@H](O)C[C@]3(C)[C@]2(C(=O)CO)O1`, the outcome was inactive.
Regarding `CCCCCCCCCCCCCCCC[n+]1ccccc1`, the AC50 was 77.1 µM (active).
With `Cc1cc(C)c(C)cc1C`, the result was inactive.
With `O=c1cc(-c2ccccc2)oc2ccccc12`, the result was inactive.
For `CN(C)c1ccc(N=Nc2ccccc2C(=O)O)cc1`, the result was inactive.
With `C=C1C2CCC(C2)C1(C)C` (stereo not given), the outcome was inactive.
Turning to `CC(=O)[C@@]1(O)CC[C@H]2[C@@H]3C[C@H](C)C4=CC(=O)C=C[C@]4(C)[C@@]3(F)[C@@H](O)C[C@@]21C`, the result was inactive.
Same read-out and setting: under `CCCOC(=O)CCCCC(=O)OCCC` stands “inactive”.
On to `CCCCOCCOC(=O)COc1nc(Cl)c(Cl)cc1Cl`, for which the result was inactive.
`C=C(C)[C@H]1CC=C(C)CC1`: the outcome was inactive.
With `O=c1c2ccccc2oc2ccccc12`, the outcome was inactive.
For `CC/C=C\C/C=C\C/C=C\CCCCCCCC(=O)O`, the result was inactive.
`COc1ccc(-c2coc3cc(O)ccc3c2=O)cc1`: the outcome was inactive.
In the case of `O=C(C(Cl)Cl)N1CCOC12CCCCC2`, the result was inactive.
Turning to `CC1(C)O[C@@H]2C[C@H]3[C@@H]4C[C@H](F)C5=CC(=O)CC[C@]5(C)[C@H]4[C@@H](O)C[C@]3(C)[C@]2(C(=O)CO)O1`, the outcome was inactive.
Consider `O=C(Nc1ccccc1)c1ccccc1O`, for which the result was inactive.
Still for that read-out and setting: under `O=C(Nc1cccc(C(F)(F)F)c1)c1cc(Br)cc(Br)c1O` stands “inactive”; under `CCCCC(CC)COC(=O)c1ccccc1` (stereo not given), “inactive”.
On to `C1=Cc2ccccc2C1`, for which the result was inactive.
`CC(=O)Nc1nnc(S(N)(=O)=O)s1`: the outcome was inactive.
`Nc1ccc(N=Nc2ccccc2)c(N)n1`: the result was inactive.
Consider `CCN(Cc1cccc(S(=O)(=O)O)c1)c1ccc(C(=C2C=CC(=[N+](CC)Cc3cccc(S(=O)(=O)[O-])c3)C=C2)c2ccccc2)cc1`, for which the result was inactive.
For `NC(=O)OCC(COC(N)=O)c1ccccc1`, the result was inactive.
For `C[C@]12C=CC(=O)C=C1CC[C@@H]1[C@@H]2[C@@H](O)C[C@@]2(C)[C@H]1CC[C@]2(O)C(=O)CO`, the result was inactive.
For the compound `CCCCC(CC)COC(=O)c1ccccc1O` (stereo not given), the result was inactive.
In the case of `CC(=O)[C@H]1[C@H](C#N)C[C@H]2[C@@H]3CC=C4C[C@@H](O)CC[C@]4(C)[C@H]3CC[C@@]21C`, the result was inactive.

Another experiment can be described thus: CCTE_Harrill_HTTr_Apoptosis_MCF7: CCTE's 6-hour Apoptosis Assessment for the High-Throughput Transcriptomics (HTTr) Platform, in MCF-7 cells cultured in DMEM + 10% fetal bovine serum, Harrill Lab (AID 2284011). In outline: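 Cells are dosed with test chemicals at eight concentrations and imaged 6 hours later for caspase-3/7 activity using a green fluorogenic detection reagent. Activity is fitted in both directions against DMSO controls.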
Take `CCOC(=O)c1ccccc1C(=C1C=C(Br)C(=O)C(Br)=C1)c1cc(Br)c(O)c(Br)c1`: the result was inactive.
As for `Cc1oncc1C(=O)Nc1ccc(C(F)(F)F)cc1`, the result was inactive.
`NC(=O)N=NC(N)=O`: the outcome was inactive.
Take `COC(=O)C1=C(C)NC(C)=C(C(=O)OCC(C)C)C1c1ccccc1[N+](=O)[O-]` (stereo not given): the outcome was inactive.
The same measure, in the same setting: under `c1c[nH]cn1` stands “inactive”.
As to `Nc1ncn([C@@H]2O[C@H](CO)[C@@H](O)[C@H]2O)c(=O)n1`, the outcome was inactive.
For the compound `c1ccc(-c2ccccn2)nc1`, the outcome was inactive.
As for `CC(=O)OC(C)C`, the outcome was inactive.
For the compound `O=C(O)CCCC[C@@H]1SC[C@@H]2NC(=O)N[C@@H]21`, the outcome was inactive.
`CC1(C)O[C@@H]2C[C@H]3[C@@H]4C[C@H](F)C5=CC(=O)C=C[C@]5(C)[C@@]4(F)[C@@H](O)C[C@]3(C)[C@]2(C(=O)CO)O1`: the outcome was inactive.
For the compound `CCCCCCCCCCCCCCCC[n+]1ccccc1`, the AC50 is 61.4 µM (active).
For `Cc1cc(C)c(C)cc1C`, the result was inactive.
Still for that read-out and setting: under `O=c1cc(-c2ccccc2)oc2ccccc12` stands “inactive”; under `CN(C)c1ccc(N=Nc2ccccc2C(=O)O)cc1`, “inactive”; under `C=C1C2CCC(C2)C1(C)C` (stereo not given), “inactive”.
For `CC(=O)[C@@]1(O)CC[C@H]2[C@@H]3C[C@H](C)C4=CC(=O)C=C[C@]4(C)[C@@]3(F)[C@@H](O)C[C@@]21C`, the outcome was inactive.
The same measure, in the same setting: under `CCCOC(=O)CCCCC(=O)OCCC` stands “inactive”; under `CCCCOCCOC(=O)COc1nc(Cl)c(Cl)cc1Cl`, “inactive”; under `C=C(C)[C@H]1CC=C(C)CC1`, “inactive”.
For the compound `O=c1c2ccccc2oc2ccccc12`, the outcome was inactive.
On to `CC/C=C\C/C=C\C/C=C\CCCCCCCC(=O)O`, for which the outcome was inactive.
For the compound `COc1ccc(-c2coc3cc(O)ccc3c2=O)cc1`, the result was inactive.
`O=C(C(Cl)Cl)N1CCOC12CCCCC2`: the result was inactive.
For the compound `CC1(C)O[C@@H]2C[C@H]3[C@@H]4C[C@H](F)C5=CC(=O)CC[C@]5(C)[C@H]4[C@@H](O)C[C@]3(C)[C@]2(C(=O)CO)O1`, the result was inactive.
Turning to `O=C(Nc1ccccc1)c1ccccc1O`, the result was inactive.
With `O=C(Nc1cccc(C(F)(F)F)c1)c1cc(Br)cc(Br)c1O`, the outcome was inactive.
Turning to `CCCCC(CC)COC(=O)c1ccccc1` (stereo not given), the result was inactive.
For `C1=Cc2ccccc2C1`, the outcome was inactive.
As to `CC(=O)Nc1nnc(S(N)(=O)=O)s1`, the result was inactive.
Regarding `Nc1ccc(N=Nc2ccccc2)c(N)n1`, the result was inactive.
On to `CCN(Cc1cccc(S(=O)(=O)O)c1)c1ccc(C(=C2C=CC(=[N+](CC)Cc3cccc(S(=O)(=O)[O-])c3)C=C2)c2ccccc2)cc1`, for which the outcome was inactive.
On the same count and under the same terms, under `NC(=O)OCC(COC(N)=O)c1ccccc1` stands “inactive”; under `C[C@]12C=CC(=O)C=C1CC[C@@H]1[C@@H]2[C@@H](O)C[C@@]2(C)[C@H]1CC[C@]2(O)C(=O)CO`, “inactive”; under `CCCCC(CC)COC(=O)c1ccccc1O` (stereo not given), “inactive”.
With `CC(=O)[C@H]1[C@H](C#N)C[C@H]2[C@@H]3CC=C4C[C@@H](O)CC[C@]4(C)[C@H]3CC[C@@]21C`, the result was inactive.
